Records with an inconclusive call do not appear. Entries that show only a call come without a potency. Calls of active or inactive are those of the source. Calls follow the shape of the dose curve; as a rule, active = well fitted cell-killing curve with a large enough effect; inconclusive = small, poorly fitted or top-dose-only effect, or effect the other way; inactive = no such curve, though single readings can be large or run the other way. Peptide text beside a SMILES is read from it.
Test: Quantitative High-Throughput drug screen in 47 multiple myeloma cell lines against the NCATS MIPE library collection: SKMM1_PLB cell viability assay (AID 1919863)
Conditions: SKMM1 myeloma viability, CellTiter-Glo ATP, 48 h; viability: stronger effect = lower value
In short: (§1)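 Cells were exposed to library compounds for 48 hours, after which ATP was measured by CellTiter-Glo. Signal was taken as median relative luminescence units.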
Also: nearly all actives have a fitted effect of over 35% in size.
Potency is read from the fitted curve at half-maximal effect.

Row | Structure (SMILES) | Potency | viability
1 | CCCS(=O)c1ccc2nc(NC(=O)OC)[nH]c2c1 (configuration not stated) | 10.5 µM (active) | 
2 | Cc1c(OCC(F)(F)F)ccnc1CS(=O)c1nc2ccccc2[nH]1 (configuration not stated) |  | 128% (inactive)
3 | Cc1cc(=O)c2c(O)c3c(O)cc(=O)c4c3c3c(cc(O)c1c23)C(C)(C)C=4O | 5.26 µM (active) | 
4 | CC(=O)NC[C@H]1CN(c2ccc(N3CCOCC3)c(F)c2)C(=O)O1 | 3.72 µM (active) | 
5 | CC1(C)CCC(C)(C)c2cc(NC(=O)c3ccc(C(=O)O)cc3)ccc21 | 14.8 µM (active) | 

Test: Quantitative High-Throughput drug screen in 47 multiple myeloma cell lines against the NCATS MIPE library collection: U266_ATCC cell viability assay (AID 1919864)
Conditions: U266 myeloma viability, CellTiter-Glo ATP luminescence, 48 h; series mostly up to 45.8 µM
In short: as §1

Row | Structure (SMILES) | Potency
6 | c1cnc2cc3c(cc2n1)C1CNCC3C1 | inactive
7 | Nc1cc(C(Cl)=C(Cl)Cl)c(S(N)(=O)=O)cc1S(N)(=O)=O | inactive
8 | COC(=O)[C@H](Cc1ccccc1)NC(=O)[C@@H](N)CC(=O)O (H-Asp-Phe-OMe) | inactive
9 | O=c1ccc2ccc(O)c(O)c2o1 | 9.35 µM (active)
10 | C[Se]CCC(N)C(=O)O (configuration not stated) | inactive
11 | COc1c(O)cc2c(c1O)[C@@H]1O[C@H](CO)[C@@H](O)[C@H](O)[C@H]1OC2=O | inactive
12 | Cc1cc(=O)c2c(O)c3c(O)cc(=O)c4c3c3c(cc(O)c1c23)C(C)(C)C=4O | 26.4 µM (active)
13 | CN1C(C(=O)Nc2ccccn2)=C(O)c2sccc2S1(=O)=O | inactive
14 | COC(=O)N[C@H](C(=O)N[C@@H](Cc1ccccc1)[C@@H](O)CN(Cc1ccc(-c2ccccn2)cc1)NC(=O)[C@@H](NC(=O)OC)C(C)(C)C)C(C)(C)C | inactive
15 | COc1cc2nc(N3CCN(C(=O)C4CCCO4)CC3)nc(N)c2cc1OC (configuration not stated) | inactive
16 | CC(=O)NC[C@H]1CN(c2ccc(N3CCOCC3)c(F)c2)C(=O)O1 | inactive
17 | CC(C)[C@H](N)C(=O)OCCOCn1cnc2c(=O)[nH]c(N)nc21 | inactive
18 | O=C1c2c(O)cc(O)cc2OC(c2ccc(O)c(O)c2)C1O (configuration not stated) | inactive
19 | CC(C)c1ccc2c(c1)c(SC(C)(C)C)c(CC(C)(C)C(=O)O)n2Cc1ccc(Cl)cc1 | 20.9 µM (active)
20 | CC1(C)CCC(C)(C)c2cc(NC(=O)c3ccc(C(=O)O)cc3)ccc21 | inactive
21 | Cc1cccc(C)c1OCC(=O)N[C@@H](Cc1ccccc1)[C@@H](O)C[C@H](Cc1ccccc1)NC(=O)[C@H](C(C)C)N1CCCNC1=O | inactive
22 | CCC1=C(C)CN(C(=O)NCCc2ccc(S(=O)(=O)NC(=O)NC3CCC(C)CC3)cc2)C1=O (configuration not stated) | inactive

Reference: PubChem BioAssay (NCATS)
